These results are taken from PubChem BioAssay (NCI).

The panel holds about 79,000 compounds, 15% with a hit somewhere; the sample as a whole holds those more often. A number with no mark means an inactive call. Calls of active or inactive are those of the source. Rule as the data show it: active = growth inhibition above about 70%; inactive = the rest.

A short description of the experiment: NCI Yeast Anticancer Drug Screen. Data for the mec2-1 strain (AID 157). The note with it: S. cerevisiae mec2-1 strain, at 50.0 µM, active compounds read high. In outline: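 Compounds were applied to mec2-1 yeast cells. Their growth was then compared with that of vehicle-treated cultures to give growth inhibition.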
In the case of `CCC(c1ccc(OC)cc1)C(O)(CC)c1ccc(OC)cc1` (stereo not drawn), the growth inhibition was 98.8% (active).

For the compound `Cc1c(Cl)c(S(N)(=O)=O)cc2c1NC=NS2(=O)=O`, the growth inhibition was -22.8%.

In the case of `CCCCCCCCNc1ncnc2c1cnn2C`, the growth inhibition is 43%.

Take `Cc1cc(N)c(C)c2c1[nH]c1ccc(Br)cc12`: the growth inhibition is 42.1%.

For the compound `C(=C\c1cnnc2ccccc12)/c1ccco1`, the growth inhibition is 20.4%.

Consider `Cc1cc(N(CCCCl)CCCCl)ccc1C=Nc1cccc(Cl)c1`, for which the growth inhibition was 32.8%.

On to `CCC[CH2][Sn]([CH2]CCC)([O]C(=O)c1cc(F)ccc1F)[O]C(=O)c1cc(F)ccc1F`, for which the growth inhibition is 83.6% (active).

With `O=[N+]([O-])c1ccc(N2N=NC(CN3CCOCC3)C2N2CCOCC2)cc1` (stereo not drawn), the growth inhibition was 47.3%.

As for `O=CC(I)=C(c1ccccc1)c1ccccc1`, the growth inhibition is 92.3% (active).

As for `CCC/C(=N\O)S(=O)(=O)c1ccc(NN=O)nc1`, the growth inhibition is -26.8%.

Turning to `COc1cc(Cc2n[nH]c(=S)n2-c2ccccc2)c(S(N)(=O)=O)cc1OC`, the growth inhibition is 0.85%.

On to `CC(=O)Nc1ccc(C(C)(C)c2ccc(C)cc2)cc1`, for which the growth inhibition is -12.2%.

For the compound `CC(C)=NOc1ccc([N+](=O)[O-])cc1[N+](=O)[O-]`, the growth inhibition is 53%.

On to `CC(=O)Nc1ccc2c(c1)C(S)c1ccccc1-2` (stereo not drawn), for which the growth inhibition was 31.7%.

As for `CCN1CC(=O)N(C)C1=S`, the growth inhibition is 71.2% (active).

Take `[O-][n+]1c(-c2ccccc2)c(Cl)c(-c2ccccc2)n1O`: the growth inhibition was 97% (active).

Regarding `CCCCCCCCCCCCCCCCN(C)c1ccc(S(=O)(=O)O)cc1[N+](=O)[O-]`, the growth inhibition is 89% (active).

For the compound `Cc1ccc2c(c1)-c1c(c3c(c4c1-c1cc(C)ccc1CC4)C(=O)OC3=O)CC2`, the growth inhibition was 16.7%.
